Calls of active or inactive are those of the source. How the source made its calls: active means hit-call score of the fitted dose curve at least 0.9, where 1 is the maximum; inactive means score below 0.9.
Columns and labels:
[1] = read-out: Vascular cell adhesion molecule 1 (VCAM1), VCAM1 (gene 7412); test: BSK_hDFCGF_VCAM1: BioMAP Diversity Plus: hDFCGF Assay for Vascular cell adhesion molecule 1 (VCAM1) Biomarker Activity (AID 2283065); conditions: primary human foreskin fibroblasts; actives raise or lower the signal;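 on AC50: VCAM-1 protein level quantified by ELISA after 24 h chemical exposure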
Procedure, shortened: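 Human foreskin fibroblast primary cells, chemical exposure 24 h; VCAM-1 by ELISA; bidirectional fit, DMSO = negative control/baseline.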

[2] = read-out: Plasminogen activator inhibitor-1 (PAI1), SERPINE1 (gene 5054); test: BSK_hDFCGF_PAI1: BioMAP Diversity Plus: hDFCGF Assay for Plasminogen activator inhibitor-1 (PAI1) Biomarker Activity (AID 2283066); conditions: primary human foreskin fibroblasts; actives raise or lower the signal
Procedure, shortened: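 PAI-1 levels in human dermal foreskin fibroblasts were quantified by ELISA 24 h after dosing, with gain or loss analysed against DMSO. Overt cytotoxicity was checked by sulforhodamine B total-protein staining in parallel cultures.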

[3] = read-out: Intercellular Adhesion Molecule 1 (ICAM1), ICAM1 (gene 3383); test: BSK_KF3CT_ICAM1: BioMAP Diversity Plus: KF3CT Assay for Intercellular Adhesion Molecule 1 (ICAM1) Biomarker Activity (AID 2283067); conditions: primary human keratinocytes with fibroblasts; actives raise or lower the signal
Procedure, shortened: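 ICAM-1 levels are measured by ELISA 24 h after dosing a primary human co-culture of keratinocytes and foreskin fibroblasts. Activity in either direction is fitted relative to DMSO vehicle.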

[4] = read-out: Interferon-gamma inducible Protein 10 (IP10), CXCL10 (gene 3627); test: BSK_KF3CT_IP10: BioMAP Diversity Plus: KF3CT Assay for Interferon-gamma inducible Protein 10 (IP10) Biomarker Activity (AID 2283068); conditions: primary human keratinocytes with fibroblasts; actives raise or lower the signal
Procedure, shortened: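 ELISA read-out of IP-10 after 24 h chemical dosing of human skin primary co-culture (keratinocytes, foreskin fibroblasts). Gain or loss of signal relative to DMSO, bidirectional curve fit.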

[5] = read-out: Interleukin-1 alpha (IL1a), IL1A (gene 3552); test: BSK_KF3CT_IL1a: BioMAP Diversity Plus: KF3CT Assay for Interleukin-1 alpha (IL1a) Biomarker Activity (AID 2283070); conditions: primary human keratinocytes with fibroblasts; actives raise or lower the signal
Procedure, shortened: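 Readout is IL-1a level by ELISA, compared bidirectionally with DMSO as baseline. Cells: human keratinocytes co-cultured with foreskin fibroblasts, harvested 24 h post-dose.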

[6] = read-out: Transforming growth factor beta 1 (TGFb1), TGFB1 (gene 7040); test: BSK_KF3CT_TGFb1: BioMAP Diversity Plus: KF3CT Assay for Transforming growth factor beta 1 (TGFb1) Biomarker Activity (AID 2283072); conditions: primary human keratinocytes with fibroblasts; actives raise or lower the signal
Procedure, shortened: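 ELISA quantifies TGF-b1 at 24 h post-dose in a primary human skin co-culture of keratinocytes and fibroblasts, with gain or loss judged against DMSO. Parallel SRB total-protein staining flags overt cytotoxicity.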

[7] = read-out: C-C motif chemokine 2 (Homo sapiens) (UniProt P13500); test: BSK_KF3CT_MCP1: BioMAP Diversity Plus: KF3CT Assay for Monocyte Chemoattractant Protein 1 (MCP1/CCL2) Biomarker Activity (AID 2283073); conditions: primary human keratinocytes with fibroblasts; actives raise or lower the signal
Procedure, shortened: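 ELISA readout of MCP-1 after 24 h chemical dosing of a human skin primary co-culture of keratinocytes and foreskin fibroblasts. Activity was fitted in both directions against DMSO.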

[8] = read-out: Matrix Metallopeptidase 9 (MMP9), MMP9 (gene 4318); test: BSK_KF3CT_MMP9: BioMAP Diversity Plus: KF3CT Assay for Matrix Metallopeptidase 9 (MMP9) Biomarker Activity (AID 2283074); conditions: primary human keratinocytes with fibroblasts; actives raise or lower the signal;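 on AC50: MMP9 protein level quantified by ELISA in the co-culture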
Procedure, shortened: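 Values come from bidirectional fitting relative to DMSO of MMP-9 levels, which were measured by ELISA. Measurements were taken 24 h after chemical dosing of a keratinocyte and foreskin fibroblast co-culture.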

[9] = BSK_KF3CT_SRB: Viability Assessment in the BioMAP Diversity Plus: KF3CT Assay (AID 2283069); conditions: primary human keratinocytes with fibroblasts;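 further: read 24 h after compound addition; fitted for both signal gain and loss against DMSO baseline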
Procedure, shortened: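 Overt cytotoxicity is assessed as total protein by sulforhodamine B staining in parallel human skin co-cultures at 24 h after dosing. DMSO serves as negative control and baseline.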

[10] = read-out: TIMP metallopeptidase inhibitor 2 (TIMP2), TIMP2 (gene 7077); test: BSK_KF3CT_TIMP2: BioMAP Diversity Plus: KF3CT Assay for TIMP metallopeptidase inhibitor 2 (TIMP2) Biomarker Activity (AID 2283071); conditions: primary human keratinocytes with fibroblasts; actives raise or lower the signal
Procedure, shortened: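 TIMP-2 measured by ELISA at 24 h in human keratinocyte/fibroblast primary co-cultures exposed to chemicals. Both increases and decreases were fitted against DMSO. Parallel cultures were stained with SRB for total protein as an overt-cytotoxicity check.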

Measured: AC50

Nc1cccc(N)c1
not listed: [9] | [10]
inactive: all other assays above

CCOCCOCCOCCO
not listed: [4]
inactive: all other assays above

COc1cccc(-c2ccc(/C=C\CN3CCCCCC3)cc2Cl)c1
active: [1] 30.5 µM | [2] 25.3 µM | [3] 28.4 µM | [4] 29.7 µM | [5] 29 µM | [10] 33.2 µM | [6] 33.3 µM | [7] 28.5 µM | [8] 28 µM

CC[C@H]1CC[C@H](NCc2cc3c(cc2OC)[C@H]2C[C@H]2C(=O)N3C)[C@H](c2ccccc2)N1
not listed: [4]
inactive: all other assays above

CC/C(=C\C(=N/O)C(N)=O)C(C)[N+](=O)[O-] (stereo not given)
not listed: [9]
inactive: all other assays above

Cc1c(-c2cccnc2)c2ccccc2n1CCCCC(=O)O
not listed: [4]
inactive: all other assays above

CCn1nc(Cc2ccccc2)cc1C1CCN(C[C@H]2C[C@H](N(C)[C@@H](C(=O)O)C(C)C)C[C@@H]2c2cccc(F)c2)CC1
not listed: [4]
inactive: all other assays above

O=C1CCCCCN1
not listed: [9] | [10]
inactive: all other assays above

CCCCCCCCCCCCc1ccccc1
not listed: [9]
inactive: all other assays above

O=P(OC(CCl)CCl)(OC(CCl)CCl)OC(CCl)CCl
not listed: [9]
inactive: all other assays above

CNS(=O)(=O)c1cc(C(=O)N2CCC(CCN3C4CCC3CC(n3c(C)nc5ccccc53)C4)(c3cccc(F)c3)CC2)c(Cl)cc1F (stereo not given)
active: [2] 20 µM | [6] 32.4 µM | [8] 20 µM
not listed: [9]
inactive: all other assays above

O=C1CCC(N2C(=O)c3ccccc3C2=O)C(=O)N1 (stereo not given)
not listed: [4]
inactive: all other assays above

CC(=O)OC[C@H]1O[C@@](COC(C)=O)(O[C@H]2O[C@H](COC(C)=O)[C@@H](OC(C)=O)[C@H](OC(C)=O)[C@H]2OC(C)=O)[C@@H](OC(C)=O)[C@@H]1OC(C)=O
not listed: [4] | [10]
inactive: all other assays above

Cc1ccc(N)cc1O
not listed: [9]
inactive: all other assays above

Cc1ccc(O)cc1
not listed: [4]
inactive: all other assays above

Cc1ccc(S(=O)(=O)O)cc1C
not listed: [9] | [10]
inactive: all other assays above

C1=CCCC=CCCC=CCC1
not listed: [4]
inactive: all other assays above

O=C(OC[C@H]1O[C@@H](OC(=O)c2cc(O)c(O)c(OC(=O)c3cc(O)c(O)c(O)c3)c2)[C@H](OC(=O)c2cc(O)c(O)c(OC(=O)c3cc(O)c(O)c(O)c3)c2)[C@@H](OC(=O)c2cc(O)c(O)c(OC(=O)c3cc(O)c(O)c(O)c3)c2)[C@@H]1OC(=O)c1cc(O)c(O)c(OC(=O)c2cc(O)c(O)c(O)c2)c1)c1cc(O)c(O)c(OC(=O)c2cc(O)c(O)c(O)c2)c1
inactive: [7]
active: [1] 3.31 µM | [2] 6.1 µM | [3] 4.39 µM | [5] 6.1 µM | [6] 3.09 µM | [8] 6.1 µM

Oc1ccc2c(c1)-c1ccccc1C2
not listed: [4] | [10]
inactive: all other assays above

NC(=O)NO
not listed: [4] | [10]
inactive: all other assays above

CC(C)CCO
inactive: [1] | [2] | [3] | [5] | [6] | [8]

CCCN(C1CCN(C(=O)C2CCNCC2)CC1)[C@@H]1CCc2ccc(OC)cc2C1
not listed: [4] | [9] | [10]
inactive: all other assays above

From PubChem BioAssay (EPA / NIEHS)
